Results: PubChem BioAssay (NCATS)
Inconclusive results are not listed. Calls of active or inactive are those of the source. The call rests on the fitted dose curve; in most records, active means well fitted cell-killing curve with a large enough effect; inconclusive means small, poorly fitted or top-dose-only effect; inactive means flat fitted curve, though single readings scatter.
On the % scale 0 is the no-effect control and ±100 the full control effect; potency means the concentration at half of the fitted maximal effect.

Assay: qHTS of pediatric cancer cell lines to identify multiple opportunities for drug repurposing: Confirmatory screen for BT-12 cells (AID 1347112);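 further: viability read after 48 h of compound exposure; nearly all actives have a fitted effect of over 55% in size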
Conditions: BT-12 rhabdoid tumor cells, viability; series mostly up to 45.9 µM; activity change, negative = cytotoxic: at the top concentration
Source text: Drug repurposing or repositioning has been offered as a strategy for drug development in oncology programs. This approach has special potential for childhood cancers and other rare or orphan diseases, where the expected return on new drug development has been a disincentive to pharmaceuticals.
In this project we exploit the poly-pharmacology of drugs to discover new indications via phenotypic screening of a panel of 19 well-characterized cell lines derived from solid tumors seen in children and adolescents. The goal is to identify approved drugs with previously unrecognized anticancer properties that has the potential to reveal new mechanisms and biological processes involved in carcinogenesis or drug resistance. We employed a titration-based paradigm (quantitative high-throughput screening or qHTS), where all compounds were tested at multiple concentrations for their effect on cell viability. Concentration-response curves (CRCs) were derived directly from the primary screen, and both potency and efficacy values were used to identify compounds with robust bioactivity profiles. We screened the NIH Chemical Genomics Center (NCGC) Pharmaceutical Collection (NPC) and Mechanism Interrogation Plate (MIPE) small molecule collections of approved and investigational compounds against these cell lines; and measured metabolically active cells after 48 hours of compound treatment as a proxy for cell viability.
Assay Submitter: Nathalia J. Martinez, National Center for Advancing Translational Sciences, National Institutes of Health, Rockville, MD, USA; email: natalia.martinez@nih.gov
[1] Shen, M et al. Quantitative high-throughput phenotypic screening of pediatric cancer cell lines identifies multiple opportunities for drug repurposing. Oncotarget 2017 Dec 19;9(4):4758-4772. PMID 29435139.
The cells were obtained from University of North Carolina (UNC), Pediatric Preclinical Testing Program (PPT), and Coriell Institute (CI).
qHTS cell viability assay:
Cells were assayed in growth media at a density of 500-1,000 cells/well. Five microliters of cells were dispensed into 1,536-well, white, solid-bottom, TC-treated plates (Greiner Bio One) using a multidrop dispenser and incubated at 37 degrees C, 5% CO2, under a humidified atmosphere for 5 hours. Twenty-three nanoliters of compounds and controls (neutral control DMSO or positive control bortezomib at final concentration of 2.3 µM) were subsequently transferred by Kalypsys pintool. For primary screens, the MIPE collection was tested at 11-point dilutions (final concentrations range from 0.78 nM to 46 µM) and the NPC collection at 8-point dilutions (final concentrations range from 0.59 nM to 46 µM). Compounds tested in follow-up screens were assayed at 11-point dilutions. Cells were incubated for 48 hours, followed by addition of 3 µL of CellTiter-Glo (Promega). After a 15 min incubation at room temperature, samples were analyzed for luminescence intensity using a ViewLux High-throughput CCD imager equipped with clear filters.
With O=C(O)COc1nc(Cl)c(Cl)cc1Cl the “activity change, negative = cytotoxic” value was 3.33% [at 95.5 µM] (inactive).
With C[C@@H]1O[C@@H](O[C@@H]2C=C3CC[C@@H]4[C@@H](CC[C@]5(C)[C@H](c6ccc(=O)oc6)CC[C@@]45O)[C@@]3(C)CC2)[C@H](O)[C@H](O)[C@H]1O the Potency was 41.4 nM (active).
For CC[C@@H]1[C@@H](C)O[C@@](O)([C@@H](C)[C@H](O)[C@H](C)[C@H]2OC(=O)C=CC=C[C@@H](C)[C@@H]([C@@H](C)[C@@H](O)[C@H](C)[C@@]3(O)C[C@H](O[C@H]4C[C@H](O)[C@H](O)[C@H](C)O4)[C@H](CC)[C@@H](C)O3)OC(=O)C=CC=C[C@@H]2C)C[C@H]1O[C@H]1C[C@H](O)[C@H](O)[C@H](C)O1, the “activity change, negative = cytotoxic” value was -6.49% (inactive).
With O=c1[nH]c2ccc(Cl)cc2c(N[C@@H]2CN3CCC2CC3)c1-c1nc2ccccc2[nH]1 the Potency was 13100 nM (active).
For O=[N+]([O-])c1c(Cl)c(Cl)cc(Cl)c1Cl, the “activity change, negative = cytotoxic” value was -5.43% [at 95.5 µM] (inactive).
In the case of Cc1ccccc1-n1c(Cn2cnc3c(N)ncnc32)nc2cccc(C)c2c1=O, the “activity change, negative = cytotoxic” value is reported as 6.37% (inactive).
With CO[C@H]1CCC(O[C@H]2C[C@H]([C@]3(C)CC[C@]4(C[C@H](O)[C@@H](C)[C@@H]([C@@H](C)C=C(C)C(=O)[C@H](C)C[C@H](C)C(=O)O)O4)O3)O[C@]3(O[C@@H]([C@H]4O[C@@](O)(CO)[C@H](C)C[C@H]4C)C[C@H]3C)[C@H]2C)O[C@H]1C (some centres not stated) the Potency was 2930 nM (active).
In the case of O=C1C(I)=CC(=C(c2cc(I)c(O)c(I)c2)c2ccccc2C(=O)O)C=C1I, the “activity change, negative = cytotoxic” value is reported as 0.58% (inactive).
In the case of O=C(O)CCCOc1ccc(Cl)cc1Cl, the “activity change, negative = cytotoxic” value is reported as -6.61% [at 95.5 µM] (inactive).
In the case of Cc1[nH]nc2ccc(-c3cncc(OC[C@@H](N)Cc4c[nH]c5ccccc45)c3)cc12, the Potency is reported as 4140 nM (active).
In the case of CC(C)N[C@@H]1CCn2c(=O)[nH]c3cccc(c32)[C@@H]1O, the “activity change, negative = cytotoxic” value is reported as -1.49% (inactive).
With Cc1ccccc1-n1c(Cn2ncc3c(N)ncnc32)nc2cccc(C)c2c1=O the Potency was 18500 nM (active).
In the case of O=C(N[C@H]1CN2CCC1CC2)c1ccc(Cl)cc1, the “activity change, negative = cytotoxic” value is reported as 2.38% (inactive).
In the case of C[C@H]1CCCC=CC2C[C@H](O)C[C@@H]2[C@H](O)C=CC(=O)O1 (some centres not stated), the Potency is reported as 165 nM (active).
In the case of CC(=O)[O][Hg][c]1ccccc1, the Potency is reported as 4650 nM (active).
In the case of CC(C)[C@]12O[C@@H]1[C@@H]1O[C@]13[C@]1(O[C@H]1C[C@@H]1C4=C(CC[C@@]13C)C(=O)OC4)[C@H]2O, the Potency is reported as 36.9 nM (active).
For C[C@@H]1CC[C@@]2(OC1)O[C@H]1C[C@H]3[C@@H]4CC=C5C[C@@H](O[C@@H]6O[C@H](CO)[C@@H](O[C@@H]7O[C@@H](C)[C@H](O)[C@@H](O)[C@@H]7O)[C@H](O)[C@@H]6O[C@@H]6O[C@@H](C)[C@H](O)[C@@H](O)[C@@H]6O)CC[C@]5(C)[C@@H]4CC[C@]3(C)[C@@H]1[C@H]2C, the Potency was 9270 nM (active).
With CS(=O)(=O)c1ccc(C(=O)C2C(=O)CCCC2=O)c([N+](=O)[O-])c1 the “activity change, negative = cytotoxic” value was -6.1% [at 95.5 µM] (inactive).
In the case of C[C@@]12OC(=O)[C@]1([C@@H](O)[C@@H]1C=CCCC1)NC(=O)[C@H]2CCCl, the Potency is reported as 2930 nM (active).
With CC(C)(O)C=CC(=O)[C@](C)(O)[C@H]1[C@H](O)C[C@]2(C)[C@@H]3CC=C4[C@@H](C=C(O)C(=O)C4(C)C)[C@]3(C)C(=O)C[C@@]12C the Potency was 1310 nM (active).
With CCC(=O)OC1CCC2C3CCC4=CC(=O)CC[C@@]4(C)C3CC[C@]12C (some centres not stated) the “activity change, negative = cytotoxic” value was -3.66% (inactive).
For COc1cc2cc(c1Cl)N(C)C(=O)C[C@H](OC(=O)C(C)C)[C@]1(C)O[C@H]1[C@H](C)[C@@H]1C[C@@](O)(NC(=O)O1)[C@H](OC)C=CC=C(C)C2, the Potency was 1.6 nM (active).
With CC(C)(C)C(O)C(Oc1ccc(Cl)cc1)n1cncn1 (configuration not stated) the “activity change, negative = cytotoxic” value was -8.18% [at 95.5 µM] (inactive).
For C=CCON=C(C[C@H]1O[C@@H]2O[C@]3(C)CC[C@@H]4[C@H](C)CC[C@@H]([C@H]1C)[C@@]24OO3)[C@H]1O[C@@H]2O[C@]3(C)CC[C@H]4[C@H](C)CC[C@@H]([C@@H]1C)[C@@]24OO3, the Potency was 261 nM (active).
With COc1ccc2c(c1)CN(C)CC2c1ccc(Cl)c(Cl)c1 (configuration not stated) the “activity change, negative = cytotoxic” value was -14.7% (inactive).
For CC1=C(O)C(=O)C=C2C1=CC=C1[C@@]2(C)CC[C@@]2(C)[C@@H]3C[C@](C)(C(=O)O)CC[C@]3(C)CC[C@]12C, the Potency was 3290 nM (active).
For CC[C@@]1(O)C(=O)OCc2c1cc1n(c2=O)Cc2cc3ccccc3nc2-1, the Potency was 827 nM (active).
